“And” between values parts separate entries of the source, which are not always exact repeats. Identical values can stand only once. Records with an inconclusive call do not appear. Where a call stands in place of a potency, no number is given. The source made the active and inactive calls. Calls come from the whole dose curve.
Potency is the fitted concentration of half-maximal effect.

A short description of this assay: Primary qHTS to identify inhibitors of SARS-CoV-2 cell entry (AID 1645846). Note: nearly all actives have a fitted effect of over 45% in size. Conditions: SARS-CoV-2 pseudovirus cell entry assay, luminescence; activity change, negative = inhibition: at 57.1 µM (top of the series) unless noted; series mostly up to 57.1 µM. In a few lines: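 HEK293 cells stably expressing human ACE2, pre-treated 1 h with compound, then infected with MLV particles pseudotyped with Wuhan-Hu-1 spike (C-terminal 19-aa truncation). Luciferase luminescence after 48 h at 37 °C, normalised to spike PP and bald PP.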
For the compound `CCOC(=O)C1=C[C@@H](OC(CC)CC)[C@H](NC(C)=O)[C@@H](N)C1`, the compound was classed as inactive and the activity change, negative = inhibition is -2%. As to `CC(CN(C)C)C(C)(O)Cc1ccc(Cl)cc1` (stereo unspecified), the activity change, negative = inhibition is 0.771%.

On to `COc1ccccc1OCC(O)CO` (stereo unspecified), for which the activity change, negative = inhibition is -15.9%.

As for `CCCCCCCCCCCC(=O)[O][Sn]([CH2]CCC)([CH2]CCC)[O]C(=O)CCCCCCCCCCC`, the activity change, negative = inhibition was -23.2%. For the compound `C#C[C@]1(O)CC[C@H]2[C@@H]3CCC4=CC(=O)CC[C@@H]4[C@H]3CC[C@@]21CC`, the compound was classed as inactive. In the case of `COCCCN1CCC(NC(=O)c2cc(Cl)c(N)c3c2OCC3)CC1`, the compound was classed as inactive and the activity change, negative = inhibition is -5.91%. Consider `CS(=O)(=O)c1ccc([C@@H](O)[C@@H](CF)NC(=O)C(Cl)Cl)cc1`, for which the activity change, negative = inhibition was -26.1%. As to `O=C(O)C(S)C(S)C(=O)O` (stereo unspecified), the outcome was inactive. As for `CC(=O)[C@H]1CC[C@H]2[C@@H]3C=CC4=CC(=O)CC[C@@]4(C)[C@@H]3CC[C@]12C`, the activity change, negative = inhibition is -10.8%.

On to `C[C@@H]1[C@H](O)[C@@H](C)/C=C/C=C\C=C\C=C\C=C\C=C\C=C\[C@H](O[C@@H]2O[C@H](C)[C@@H](O)[C@H](N)[C@@H]2O)C[C@@H]2O[C@](O)(C[C@@H](O)C[C@@H](O)[C@H](O)CC[C@@H](O)C[C@@H](O)CC(=O)O[C@H]1C)C[C@H](O)[C@H]2C(=O)O` (stereo in doubt), for which the outcome was inactive. Still for that read-out and setting: for `CCCOC(=O)c1ccccc1` the value was “inactive”. With `CC(=O)[C@@]1(O)CC[C@H]2[C@@H]3C[C@H](C)C4=CC(=O)C=C[C@]4(C)[C@@]3(F)[C@@H](O)C[C@@]21C`, the activity change, negative = inhibition stood at 1.04%.

On to `COC(=O)[C@@H]1[C@H]2C[C@H]3c4[nH]c5ccccc5c4CCN3C[C@@H]2CC[C@@H]1O`, for which the compound was called inactive and the activity change, negative = inhibition is -32.5%. With `C1COC(NC(C2CC2)C2CC2)=N1`, the activity change, negative = inhibition came out at 1.02%. Turning to `Nc1ccc(S(=O)(=O)NC(=O)c2ccccc2)cc1`, the compound was classed as inactive.

`CN[C@@H]1CCc2[nH]c3ccc(C(N)=O)cc3c2C1`: the activity change, negative = inhibition was -34.4%. On to `Nc1nc2ccc(OC(F)(F)F)cc2s1`, for which the compound was called inactive.

For `CNC[C@H](O)c1cccc(O)c1`, the result was inactive and the activity change, negative = inhibition amounted to 1.11%.

For `CN1CCN(CC(=O)N2c3ccccc3C(=O)Nc3cccnc32)CC1`, the outcome is “inactive [at 5.25 µM]”.

On to `NC(=O)c1ncn([C@@H]2O[C@H](CO)[C@@H](O)[C@H]2O)c1O`, for which the Potency result is “inactive”. On the same count and under the same terms, for `COc1cc(NS(C)(=O)=O)ccc1Nc1c2ccccc2nc2ccccc12` the value was 1 µM (active) and 708 nM (active).

As for `O=C(N[C@H](CO)[C@H](O)c1ccc([N+](=O)[O-])cc1)C(Cl)Cl`, the activity change, negative = inhibition was 2.2%. With `O=c1c(-c2ccc(O)cc2)coc2cc(O)cc(O)c12`, the activity change, negative = inhibition is -23.9% [at 114 µM].

With `CCOC(=O)c1ccc(O)cc1`, the call was inactive. Same read-out and setting: for `NC1CCN(c2nc3c(cc2F)c(=O)c(C(=O)O)cn3-c2ccc(F)cc2F)C1` (stereo unspecified) the value was “inactive”. With `C#CCC(Cc1cnc2nc(N)nc(N)c2n1)c1ccc(C(=O)N[C@@H](CCC(=O)O)C(=O)O)cc1` (stereo partly specified), the activity change, negative = inhibition is -93.7%. Consider `CCCCCCCCCCC[C@@H](C[C@@H]1OC(=O)[C@H]1CCCCCC)OC(=O)[C@H](CC(C)C)NC=O`, for which the activity change, negative = inhibition was 0.353%. For `O=C(CCOCCOCCOCCOCCC(=O)Nc1c(I)cc(I)c(C(=O)O)c1I)Nc1c(I)cc(I)c(C(=O)O)c1I`, the compound was called inactive.

Take `CNNCc1ccc(C(=O)NC(C)C)cc1`: the outcome was inactive and the activity change, negative = inhibition is 3.71%.

Take `CC(=O)OC(C)C[N+](C)(C)C` (stereo unspecified): the compound was classed as inactive. Still for that read-out and setting: for `CC(=O)OCC(=O)[C@@]1(O)[C@H](OC(C)=O)C[C@H]2[C@@H]3CCC4=CC(=O)C=C[C@]4(C)[C@@]3(F)[C@@H](O)C[C@@]21C` the value was “inactive”. Turning to `CC(=O)N1CCN(c2ccc(OC[C@H]3CO[C@](Cn4ccnc4)(c4ccc(Cl)cc4Cl)O3)cc2)CC1`, the Potency is 15.8 µM (active). On to `CN1C(C(=O)Nc2ccccn2)=C(O)c2sccc2S1(=O)=O`, for which the Potency result was “inactive”. The same measure, in the same setting: for `O=C(O)c1cc(=O)c2c(OCC(O)COc3cccc4oc(C(=O)O)cc(=O)c34)cccc2o1` the value was “inactive”.

On to `CC(C)CN(C[C@@H](O)[C@H](Cc1ccccc1)NC(=O)O[C@H]1CO[C@H]2OCC[C@H]21)S(=O)(=O)c1ccc(N)cc1`, for which the call was inactive. Same read-out and setting: to `O=C1c2c(O)cccc2Cc2cccc(O)c21` belongs “inactive”; to `COc1ccc(-c2cc(=O)c3c(O)cc(O[C@@H]4O[C@H](CO[C@@H]5O[C@@H](C)[C@H](O)[C@@H](O)[C@H]5O)[C@@H](O)[C@H](O)[C@H]4O)cc3o2)cc1O`, “inactive”. In the case of `CC(=O)N(CC(O)CO)c1c(I)c(C(=O)NCC(O)CO)c(I)c(C(=O)NCC(O)CO)c1I` (stereo unspecified), the call was inactive. On to `c1ccc(-c2nc[nH]c2-c2ccccc2)cc1`, for which the outcome was inactive. For `CN1C(C(=O)Nc2ccccn2)=C(O)c2ccccc2S1(=O)=O`, the result was inactive and the activity change, negative = inhibition was -89.8%.

The record behind these values is PubChem BioAssay (NCATS).
